From PubChem BioAssay (Tox21)
The source made the active and inactive calls. The call rests on the fitted dose curve; in most records, active means well fitted curve in the direction sought with a large enough effect in the repeat runs; inconclusive means weak or mixed curves; inactive means flat fitted curve, though single readings scatter.

Assay: qHTS assay to test for compound auto fluorescence at 460 nm (blue) in HEK293 cell free culture (AID 720681)
Conditions: cell-free medium, autofluorescence 405/460 nm (blue); series mostly up to 91.3 µM
How it was run: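 Test compounds were pinned into cell-free culture medium (DMEM with 10% FBS) and fluorescence was read directly at Ex/Em 405/460 nm. Signals were expressed as fluorescence equivalents of triamterene, with DMSO vehicle as control.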
On the % scale 0 is the no-effect control and ±100 the full control effect.

SMILES	outcome	fluorescence, % of fluorescent control
Nc1ccn([C@@H]2O[C@H](CO)[C@@H](O)C2(F)F)c(=O)n1	inactive	
Clc1cc(Cl)c(Cl)nc1Cl	inactive	
C=COC(=O)C(C)(CC)CCC(C)C (stereo not drawn)	inactive	
CC1=NS(=O)(=O)c2cc(Cl)ccc2N1	inactive	
Cc1ccc(C(=O)c2ccc(CC(=O)O)n2C)cc1		0.0612% [at 18.6 µM] (inactive)
CN(C)CCN(C)CCN(C)C	inactive	
CN(C)[C@@H]1C(=O)C(C(=O)NCN2CCCC2)=C(O)[C@@]2(O)C(=O)C3=C(O)c4c(O)cccc4[C@@](C)(O)C3C[C@@H]12 (stereo partly drawn)	inactive	
CC(C)CC(C)(N)C#N (stereo not drawn)	inactive	
C=C(C)C(=O)OCCOCCOCCOCCOC(=O)C(=C)C	inactive	
CO[C@@]1(NC(=O)C(C(=O)O)c2ccc(O)cc2)C(=O)N2C(C(=O)O)=C(CSc3nnnn3C)CO[C@@H]21 (stereo partly drawn)		0.413% [at 18.6 µM] (inactive)
C[N+]1(C)CCCC(OC(=O)C(O)(c2ccccc2)c2ccccc2)C1 (stereo not drawn)		0.158% [at 18.6 µM] (inactive)
COc1cc(C(=O)NCc2ccc(OCCN(C)C)cc2)cc(OC)c1OC		-0.119% [at 18.6 µM] (inactive)
CN1CCC(=C2c3ccccc3CCc3cccnc32)CC1	inactive	
NO	inactive	
O=C(CO)[C@@H](O)[C@H](O)[C@H](O)CO	inactive	
CC1=NN(c2cccc(S(=O)(=O)O)c2)C(=O)C1	inactive	
O=C(c1ccccc1)C1(O)CCCCC1	inactive	
CCCCc1nc(Cl)c(CO)n1Cc1ccc(-c2ccccc2-c2nn[nH]n2)cc1	inactive	

SMILES	outcome	fluorescence, % of fluorescent control
[O-][n+]1cccc(CO)c1	inactive	
CCCCCCCCCCCCCCCCCCO	inactive	
CN1CCN(c2cc3c(nn2)Oc2ccccc2N3C)CC1	inactive	
OCCc1ccccn1	inactive	
Nc1ccn([C@@H]2O[C@H](CO)[C@@H](O)C2O)c(=O)n1 (stereo partly drawn)	inactive	
COCCOC[C@H](CC1(C(=O)NC2CCC(C(=O)O)CC2)CCCC1)C(=O)Oc1ccc2c(c1)CCC2 (stereo partly drawn)	inactive	
COc1cc(-c2ccc(=O)[nH]n2)ccc1OC(F)F	inactive	
CC(=O)c1cnccn1	inactive	
CCCCc1ccc2c(n1)[C@@H](c1ccc(OC)cc1C[C@H](C)C(=O)O)[C@H](C(=O)O)[C@H]2c1ccc2c(c1)OCO2	inactive	
CNC(=O)Nc1ccc(Cl)c(Cl)c1	inactive	
O=C(O)c1cc(C(=O)O)cc(C(=O)O)c1	inactive	
COC(=O)Nc1ccc(Cl)c(Cl)c1	inactive	
CCC(C(=O)NC(=O)NC(C)=O)c1ccccc1 (stereo not drawn)	inactive	
CCCCS(=O)(=O)N[C@@H](Cc1ccc(OCCCCC2CCNCC2)cc1)C(=O)O	inactive	
CCC(C)(CN(C)C)OC(=O)c1ccccc1 (stereo not drawn)		-0.0658% [at 18.6 µM] (inactive)
OCCCCCO	inactive	
Nc1ccn([C@@H]2O[C@H](CO)[C@@H](O)[C@@H]2O)c(=O)n1	inactive	
CC[N+](CC)(CC(=O)Nc1c(C)cccc1C)Cc1ccccc1 (tested in a mixture with another compound)	inactive	

Assay: qHTS assay to test for compound auto fluorescence at 535 nm (green) in HEK293 cell free culture (AID 720682)
Conditions: cell-free medium, green autofluorescence 485/535 nm, stronger effect = higher value; series mostly up to 91.3 µM
How it was run: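 Steps: dispense DMEM/10% FBS into empty wells; pin in compound or DMSO; measure fluorescence at 485/535 nm. Values are fluorescein equivalents.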

SMILES	outcome	activity change
Nc1ccn([C@@H]2O[C@H](CO)[C@@H](O)C2(F)F)c(=O)n1	inactive	
Clc1cc(Cl)c(Cl)nc1Cl	inactive	
C=COC(=O)C(C)(CC)CCC(C)C (stereo not drawn)	inactive	
CN(C)[C@@H]1C(=O)C(C(=O)NCN2CCCC2)=C(O)[C@@]2(O)C(=O)C3=C(O)c4c(O)cccc4[C@@](C)(O)C3C[C@@H]12 (stereo partly drawn)	inactive	
CC(C)CC(C)(N)C#N (stereo not drawn)	inactive	
C=C(C)C(=O)OCCOCCOCCOCCOC(=O)C(=C)C	inactive	
CO[C@@]1(NC(=O)C(C(=O)O)c2ccc(O)cc2)C(=O)N2C(C(=O)O)=C(CSc3nnnn3C)CO[C@@H]21 (stereo partly drawn)		0.0756% [at 18.6 µM] (inactive)
C[N+]1(C)CCCC(OC(=O)C(O)(c2ccccc2)c2ccccc2)C1 (stereo not drawn)		-0.0354% [at 18.6 µM] (inactive)
CN1CCC(=C2c3ccccc3CCc3cccnc32)CC1	inactive	
NO	inactive	
CC1=NN(c2cccc(S(=O)(=O)O)c2)C(=O)C1	inactive	
O=C(c1ccccc1)C1(O)CCCCC1	inactive	
CCCCc1nc(Cl)c(CO)n1Cc1ccc(-c2ccccc2-c2nn[nH]n2)cc1	inactive	
[O-][n+]1cccc(CO)c1	inactive	
CN1CCN(c2cc3c(nn2)Oc2ccccc2N3C)CC1	inactive	
OCCc1ccccn1	inactive	
Nc1ccn([C@@H]2O[C@H](CO)[C@@H](O)C2O)c(=O)n1 (stereo partly drawn)	inactive	
COCCOC[C@H](CC1(C(=O)NC2CCC(C(=O)O)CC2)CCCC1)C(=O)Oc1ccc2c(c1)CCC2 (stereo partly drawn)	inactive	
CCCCc1ccc2c(n1)[C@@H](c1ccc(OC)cc1C[C@H](C)C(=O)O)[C@H](C(=O)O)[C@H]2c1ccc2c(c1)OCO2	inactive	
CNC(=O)Nc1ccc(Cl)c(Cl)c1	inactive	
O=C(O)c1cc(C(=O)O)cc(C(=O)O)c1	inactive	
COC(=O)Nc1ccc(Cl)c(Cl)c1	inactive	
CCC(C(=O)NC(=O)NC(C)=O)c1ccccc1 (stereo not drawn)	inactive	
CCCCS(=O)(=O)N[C@@H](Cc1ccc(OCCCCC2CCNCC2)cc1)C(=O)O	inactive	
CCC(C)(CN(C)C)OC(=O)c1ccccc1 (stereo not drawn)		-0.158% [at 18.6 µM] (inactive)
OCCCCCO	inactive	
Nc1ccn([C@@H]2O[C@H](CO)[C@@H](O)[C@@H]2O)c(=O)n1	inactive	
